{
  "source": "PubChem BioAssay AID493200",
  "about": "(National Center for Advancing Translational Sciences (NCATS), 2011)",
  "note": "Records with an inconclusive call do not appear. Where a call stands in place of a potency, no number is given. Active and inactive are the calls of the source. The call rests on the fitted dose curve; in most records, active means well fitted activation curve with a large enough effect; inconclusive means small, poorly fitted or top-dose-only effect; inactive means no such curve, though single readings can be large or run the other way. Potency means the concentration at half of the fitted maximal effect.",
  "data": [
    {"test": "qHTS Assay for Rab9 Promoter Activators: Initial hit validation from the primary screen", "details": "Huh7 Rab9 promoter luciferase reporter, 24 h; series mostly up to 46.1 µM", "method_in_brief": "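Huh7 cells stably carrying a Rab9 promoter–luciferase construct, plated in reduced-serum medium with 10% FBS, rested 2 h, then exposed to compounds in DMSO for 24 h at 37C. Luminescence read 10 min after adding Amplite luciferase reagent.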", "values": [
      {"smiles": "Cn1c(SCc2ccccc2)nnc1-c1cnccn1", "Potency": "14100 nM (active)"},
      {"smiles": "COc1ccc(/C=C\\C(=O)c2c(O)ccc3c(C)cc(=O)oc23)cc1OC", "Potency": "inactive"},
      {"smiles": "Cc1cccc(C)c1NC(=O)Nc1cccs1", "Potency": "inactive"},
      {"smiles": "O=C(COC(=O)c1ccc(-c2nnc(-c3ccccc3)o2)cc1)c1ccccc1", "Potency": "396 nM (active)"},
      {"smiles": "CCCCn1c(Nc2ccc(OC)cc2)nc2ccccc21", "Potency": "inactive"},
      {"smiles": "O=C(CN1C(=O)COc2ccc(Cl)cc21)NCC1CCCO1", "note": "(centres undefined)", "Potency": "inactive"},
      {"smiles": "Cc1c(C(O)CN2CCN(Cc3ccc4c(c3)OCO4)CC2)c2ccccc2n1C", "note": "(centres undefined)", "Potency": "inactive"},
      {"smiles": "NNC(=O)c1cccc(S(=O)(=O)Nc2cc(Cl)ccc2Cl)c1", "Potency": "inactive"},
      {"smiles": "O=C(O)CSc1nnc(-c2ccncc2)n1CCc1ccccc1", "Potency": "inactive"},
      {"smiles": "CN(C)C(CNC(=O)CNC(=O)c1ccc2ccccc2c1)c1ccccc1", "note": "(centres undefined)", "Potency": "inactive"},
      {"smiles": "OCCC1CN(Cc2nc3ccccc3s2)CCN1C1CCCC1", "note": "(centres undefined)", "Potency": "inactive"},
      {"smiles": "CCOC(=O)C1(Cc2cccc(Cl)c2)CCCN(C(=O)CCSC)C1", "note": "(centres undefined)", "Potency": "inactive"},
      {"smiles": "Cc1ccc(C(=O)Nc2ccc(N3CCN(C)CC3)nc2)cc1", "Potency": "25000 nM (active)"},
      {"smiles": "COC(=O)CSc1nc2cc3c(cc2cc1C#N)OCO3", "Potency": "353 nM (active)"},
      {"smiles": "O=C(N/N=C/c1ccc(-c2ccc(Br)cc2)o1)c1ccc2c(c1)OCO2", "Potency": "inactive"},
      {"smiles": "O=C(/C=C/c1ccco1)NCC1OCCc2ccccc21", "note": "(centres undefined)", "Potency": "inactive"},
      {"smiles": "O=C(NC(=S)Nc1ccc(CN2CCCCC2)cc1)c1cc2ccccc2o1", "Potency": "inactive"},
      {"smiles": "O=C(c1cccc(Oc2ccc([N+](=O)[O-])cc2)c1)N1CCOCC1", "Potency": "inactive"},
      {"smiles": "CCOCC(=O)Nc1c(C(=O)Nc2ccc3c(c2)OCCO3)oc2ccccc12", "Potency": "628 nM (active)"},
      {"smiles": "CC1CC(C)CN(CC(=O)N2CCOCC2)C1", "note": "(centres undefined)", "Potency": "inactive"},
      {"smiles": "CCOC(=O)CSc1nc2cc(C)ccc2cc1C#N", "Potency": "996 nM (active)"},
      {"smiles": "Cc1cc(C)c2c(N)c(C(=O)Nc3ccc([N+](=O)[O-])cc3)sc2n1", "Potency": "499 nM (active)"},
      {"smiles": "CC(Sc1nnc(C(F)(F)F)n1C)C(=O)Nc1ccc(S(N)(=O)=O)cc1", "note": "(centres undefined)", "Potency": "inactive"},
      {"smiles": "Cc1ccc(S(=O)(=O)N2CCN(c3cnn(C)c(=O)c3Cl)CC2)cc1", "Potency": "inactive"},
      {"smiles": "CCCCCCC(=O)Nc1ccc(C(=O)N/N=C/c2cccnc2)cc1", "Potency": "inactive"},
      {"smiles": "NC(=O)C1(NC(=O)[C@@H]2CC3(CC(c4cccc(NC(=O)[C@@H]5CCC(=O)N5)c4)=NO3)CN2C(=O)c2ccccc2)CC1", "note": "(some centres undefined)", "Potency": "inactive"},
      {"smiles": "Cc1ccc(NC(=O)c2cccc(N3C(=O)CCC3=O)c2)nc1", "Potency": "inactive"},
      {"smiles": "CC(=O)NC(CCCN1C(=O)c2ccccc2C1=O)c1nnn(C)n1", "note": "(centres undefined)", "Potency": "inactive"},
      {"smiles": "Cc1csc(NC(=O)CSc2nnc(-c3ccncc3)o2)n1", "Potency": "25000 nM (active)"},
      {"smiles": "COc1ccc(NC(=O)CN(C)C(=O)c2ccc(=O)[nH]c2)cc1", "Potency": "inactive"},
      {"smiles": "Cc1ccc(C(=O)NC2CCN(CC(=O)Nc3c(C)cc(C)cc3C)CC2)cc1", "Potency": "inactive"},
      {"smiles": "O=C(CCS(=O)(=O)c1ccccc1)Nc1ccc(-c2nc3ccccc3s2)cc1", "Potency": "223 nM (active)"},
      {"smiles": "CCN(CC(=O)N(CC(C)C)c1c(N)n(CC(C)C)c(=O)[nH]c1=O)Cc1nc2ccccc2c(=O)[nH]1", "Potency": "inactive"},
      {"smiles": "Cc1ccc2nc(Nc3ccc(Cl)cc3)c3nncn3c2c1", "Potency": "inactive"}
    ]}
  ]
}
